Reference: PMC6212790, “How bacterial xenogeneic silencer rok distinguishes foreign from self DNA in its resident genome”
In all, about 33,000 sequences were measured (“e-score”: median about -0.037, highest 2% from about 0.34 on). The full list was thinned out, with the highest values kept by preference.

molecular target: T1, GST-Rok (full length) (Bacillus subtilis subsp. subtilis str. …, UniProt O34857 1-191); test: protein binding microarray; Rok is a gene silencer of Bacillus subtilis; high values mean tight binding; conditions: protein: recombinant; tags: GST (pTH5325, pDEST15-Magic modified); dsDNA, one strand shown
T1 sequence: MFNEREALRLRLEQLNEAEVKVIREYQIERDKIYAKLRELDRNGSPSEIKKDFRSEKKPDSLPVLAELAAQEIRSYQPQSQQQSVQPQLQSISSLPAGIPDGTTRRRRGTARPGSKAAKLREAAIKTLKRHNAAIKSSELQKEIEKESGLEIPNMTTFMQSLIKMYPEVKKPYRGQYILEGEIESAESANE
Summary of the method: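 Every oligonucleotide joins a 25-mer constant primer to a 35-mer variable part drawn from a de Bruijn sequence of order 10, so each non-palindromic 8-mer appears at least 32 times and each palindromic 8-mer 16 times. The preference for every 8-mer is reported as a unitless, rank-based enrichment score (E-score). This score spans 0.5 for the most favored 8-mer to −0.5 for the most disfavored.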

Sequence | binding signal [E-score]
CACATCTC | 0.0106
CGCTATTA | 0.211
AGTATCTA | 0.343
GTATATTA | 0.391
ATATAGTC | 0.25
AGTCCAAA | -0.0624
GGCTAGAA | -0.0986
GAATGGAC | -0.0766
ATTAGTAG | 0.321
CGCGCTGA | 0.105
ACGATTCA | -0.00504
AGGCCGTA | -0.152
TATACATA | 0.37
AGTAGTTG | 0.388
AAATGATC | 0.143
AACGGCGC | -0.0478
ATAATTTG | 0.284
CCGGCTGA | -0.0957
CACTATCA | 0.219
ATTTACTG | 0.287
AGGAAGTA | 0.0966
ATAACTAA | 0.26
ATCTCTAC | 0.0894
AAGCCAGC | -0.00201
GAAAATAC | 0.351

Sequence | binding signal [E-score]
AGACCAAT | -0.0485
ATAGAAAT | 0.337
AGCGCAAA | 0.0549
AGGTGCCA | -0.0282
AAACTAGC | 0.362
ATATTTAG | 0.287
ATGGTATG | 0.0823
ATGGTTAC | -0.167
GTATAAAC | 0.16
ATCTAATG | 0.241
ACTAGAAG | 0.215
AACTCAAT | 0.296
CTTGTTTC | 0.0903
CTAATAGA | 0.0426
CAGATAGA | 0.172
AAATTATT | 0.296
GAACTAGA | 0.36
CAAACTTA | 0.162
AACCTCAT | -0.155
AATATATG | 0.33
CTTCTTTC | 0.0125
AGATAGCG | 0.22
ACTATCTA | 0.397
AAAGTCGA | -0.0163
GCCATCTA | 0.0099

Sequence | binding signal [E-score]
CCAATTGC | 0.145
AGCTTAGG | 0.072
AATTAGTG | 0.322
CGCCAGTA | -0.111
CTATGTCA | 0.225
AACGAATT | 0.325
CTTTTTTC | 0.0367
GATCTCAA | -0.162
GAATGTAA | 0.21
CGATATCG | 0.243
TACTTATA | 0.321
AGTAGATA | 0.442
AGAGACCT | -0.154
AAAAAGCT | -0.0996
CATAATAA | 0.252
CACTACAG | -0.0355
GATATTAA | 0.365
AATTACCT | 0.357
AACCTCGC | -0.106
ACTACTAT | 0.465
AGTACTAG | 0.385
TACTACGA | 0.275
AACTCTGA | 0.0339
GTTCTACA | 0.265
AGCGGTAG | 0.34

Sequence | binding signal [E-score]
AGGTCACT | -0.137
GTAAAATA | 0.328
GTATTAGA | 0.22
AAGATGAC | 0.0776
ATAGCGAG | -0.0541
AGCTAGTC | 0.078
CTGTAGTA | 0.243
GTAATTGA | 0.246
AAGTATAT | 0.348
CGGTAATC | -0.0198
CCTGTAAG | -0.159
CGCGTCCA | -0.16
CACTACTG | -0.0214
GCAATACA | 0.115
ACGGTAGA | 0.365
CTATAGTC | 0.096
GTCCCGGA | -0.141
CCTATTAC | 0.285
ATAGAATG | 0.181
AAACTACA | 0.408
ATAATTTA | 0.397
GTACTTAA | 0.275
AATTGTAG | 0.28
GCTAGACA | 0.0674
AACCATGC | -0.0502

Sequence | binding signal [E-score]
CGTTTGTC | -0.0759
CTTAAGTA | 0.281
GAAATATA | 0.283
AAATATTC | 0.251
AGCTCCAG | -0.0852
GAAATACC | 0.175
ATCGGTCA | 0.0381
CGCATTCC | -0.192
ATTAGATA | 0.367
ATATAGTG | 0.274
TACATATA | 0.347
AGATATAT | 0.395
AAACATAT | 0.316
CTAATCAA | 0.165
AGTAGAGA | 0.265
CAATAGTA | 0.341
GCAAGTAA | -0.0735
CTAGAGAA | 0.193
GATTTCTA | 0.3
AGCGTCTA | 0.0457
AGTATTAC | 0.26
TTATGCAA | 0.154
GCTGAAAA | -0.146
AAAACTAT | 0.433
CCAGCATA | -0.0442

Sequence | binding signal [E-score]
AGATTCGG | 0.0606
AGTAGAAG | 0.228
CAGCTGGA | -0.0564
ATTCGAAA | 0.159
AAAATAGT | 0.407
ATGTAGAC | 0.257
CACTGCTA | 0.106
GATCATTA | 0.355
AATAGAGA | 0.239
TATAAATA | 0.397
TAAATCTA | 0.308
CCACTGTC | -0.188
ACCTAGAA | 0.109
AGGTATGC | 0.154
CATCAGGC | -0.154
CGTGACAA | -0.11
GATAGAAA | 0.307
ATAGCTAC | 0.333
CGTTACTC | -0.0623
ATAACTAC | 0.316
CTTTACGA | 0.0116
ATATCTAG | 0.346
AACTAGAA | 0.395
GAGCTATA | 0.145
TCCGTAGA | 0.118

Sequence | binding signal [E-score]
GCTAGTGA | 0.0873
CCAGTAGA | 0.166
AGATAGTC | 0.0258
CCTATAAA | 0.298
CTGCCCAC | -0.168
GAACTATA | 0.289
CTGTTATA | 0.308
AGCTACCA | 0.358
CCTAGGTA | 0.0506
TGAACCCA | -0.0568
ATGTAAAC | 0.0692
CTAACGCA | 0.101
GTACTGTA | 0.155
ATAAATAA | 0.329
ATAATACG | 0.349
AAATATTG | 0.295
AGCTGAAG | 0.0654
ATTAGTTC | 0.172
CCAATCTA | 0.283
CGTTGAAG | 0.0718
AAAATATC | 0.275
TAGTTACA | 0.349
ATTATCTA | 0.412
CGCTATCA | 0.0965
AAAATAAA | 0.199

Sequence | binding signal [E-score]
ACAATCTA | 0.283
ATACCGAG | 0.116
AGTTACCC | 0.179
CTCTAACC | -0.055
TAATTTAA | 0.356
AGCTATAT | 0.337
CCTCGGTA | 0.0273
ATGGTATA | 0.381
TACCATAA | 0.336
TAAGCCGA | -0.0712
ACATATAG | 0.193
AGTTCTAT | 0.213
AGATTAAC | 0.181
GAACAACA | -0.0557
GTACCTAC | 0.353
ATGTTATA | 0.35
GCTATATA | 0.389
AGTCAAAA | 0.108
CCTACTTC | 0.211
GGATATAA | 0.271
CGGTAGAC | -0.0961
AGACTAAA | -0.0347
GAGATATC | 0.181
ATCTGGTC | -0.135
AGCGGTTA | -0.138

Sequence | binding signal [E-score]
CGCTACTA | 0.28
CTACTTAA | 0.372
CTGCAATA | 0.13
TACTAAAA | 0.434
AGTGGAGG | -0.0535
CGAGGCCA | -0.199
CGTAGTTA | 0.127
ATGGTAGG | 0.243
ATATAAAC | 0.262
GCACTCAA | -0.134
GATGGGAA | -0.056
GTTGAGGA | -0.0613
CTAGGAAG | -0.0907
ACTACTCA | 0.281
CAACAGTA | 0.316
CGTCTAAA | -0.027
AATATCTA | 0.392
CACTTATA | 0.329
ACCAATCC | 0.0382
